We go through nine compounds from PubChem BioAssay AID504607 (Sanford-Burnham Center for Chemical Genomics, 2011).

Among all 6,200 compounds or so, about 4,800 (77%) were called active. So high a share suggests a set chosen from earlier hits. Not all results are given here. Values without a mark were called inactive.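 Rule for the calls: active = mean inhibition at 8 µM reaching about 37%, which flags the compound as non-specific (limit read from the data); inactive = the rest.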

The assay in a line: full-length luciferase signal inhibition, confirmation, counter-screen for Mdm2/MdmX interaction inhibitor project, cell-based, single concentration, SaOS-2 (AID 504607).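 Note: p53-null SaOS-2 cells with luciferase driven by a doxycycline-inducible promoter; compound on cells about two nights before reading with doxycycline added after day one.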 Conditions: SaOS-2 full-length luciferase counterscreen, luminescence; at 8 µM; hits give high values. For orientation: Counterscreens check selectivity or assay interference.
What is called inhibition is the drop in the measured response relative to a control, in per cent. For the compound `O=C1NC(=O)N(CCc2ccc(F)cc2)C(=O)/C1=C/C=C/c1ccccc1`, the inhibition is 83.8% (active). With `CCCCCCCCCCCCn1ccc(=N)cc1`, the inhibition was 52.1% (active). With `O=C1C2(Cl)C3(Cl)C4(Cl)C(Cl)(Cl)C5(Cl)C3(Cl)C1(Cl)C5(Cl)C24Cl` (centres undefined), the inhibition was 46.6% (active). As for `Cc1cc2ccccn2c1C(C[N+](=O)[O-])c1c(F)cccc1Cl` (centres undefined), the inhibition is 29.6%.

As to `COC(=O)C1=C(c2ccc(F)cc2OCc2ccccc2)C[C@@H]2CC[C@H]1N2C(=O)NCc1ccc2[nH]ccc2c1`, the inhibition was 94.7% (active). `CNC(=O)O/N=C(\N)Cc1csc2ccccc12`: the inhibition was 81.2% (active). Next, `CCOc1ccc(-c2cc(C)[n+](CCN(CC)CC)c(-c3ccc(OCC)cc3)c2)cc1`: 22.3%; `CNC(=O)O/N=C(\N)Cc1csc2ccc(Cl)cc12`: 126% (active); `O=Cc1cn(Cc2ccc(F)cc2Cl)c2ccccc12`: 35.1%.
